# From PubChem BioAssay
# Most compounds without a hit are left out; they make up all but 3.4% or so of the library.
# Mcl-1 Bim block: disrupts Bim peptide binding to human Mcl-1; Bead-based flow cytometry, Bim peptide-Mcl-1 binding; actives 0.1% (n = 190,000); Q07820; inhibition, % at 10 µM; in the data active means inhibition above about 40%
# eIF4E-4G inh: eIF4E/eIF4G interaction inhibition in translation initiation | actives 0.37% (n = 220,000) | TR-FRET eIF4E-eIF4GI(517-606) binding, 2 h | inhibition, % at 21.7 µM | AID 782
# Mcl1 Noxa PPI: disrupts binding of human Mcl-1 to Noxa peptide; TR-FRET Mcl-1/Noxa peptide binding, 2 h; inhibition, % at 21.7 µM; actives 1.5% (n = 220,000); AID 1022;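 active means compounds that cut the protein-peptide binding signal by more than 50% relative to plate controls in a single-dose test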;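 further: His-tagged Mcl-1 with rhodamine Noxa BH3 peptide and terbium anti-His antibody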
# Mcl1 Bid PPI: disrupts binding of human Mcl-1 to Bid peptide; Q07820; AID 1021; inhibition, % at 21.7 µM; TR-FRET Mcl-1/Bid-Dy647 peptide binding, 1536-well; actives 0.97% (n = 220,000);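 active means compounds that cut the binding signal by more than half at the single screening dose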;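 further: His-tagged Mcl-1 with europium anti-His antibody binding Bid BH3 peptide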
# 14-3-3 Bad PPI: disrupts binding of bovine 14-3-3 zeta to phospho-Bad peptide; AID 781; TR-FRET 14-3-3zeta/Dy647-pBad peptide displacement, 1 h; inhibition, % at 21.7 µM; actives 0.71% (n = 220,000); P63103;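 active means inhibition above about 70%, limit read from the data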
# p47phox inh: p47phox (human) inhibition; P14598; p47phox/p22phox peptide binding, fluorescence polarization, 2 h; inhibition, % at 24.7 µM; actives 0.53% (n = 220,000)
# Target sequence (P14598 whole entry, looked up): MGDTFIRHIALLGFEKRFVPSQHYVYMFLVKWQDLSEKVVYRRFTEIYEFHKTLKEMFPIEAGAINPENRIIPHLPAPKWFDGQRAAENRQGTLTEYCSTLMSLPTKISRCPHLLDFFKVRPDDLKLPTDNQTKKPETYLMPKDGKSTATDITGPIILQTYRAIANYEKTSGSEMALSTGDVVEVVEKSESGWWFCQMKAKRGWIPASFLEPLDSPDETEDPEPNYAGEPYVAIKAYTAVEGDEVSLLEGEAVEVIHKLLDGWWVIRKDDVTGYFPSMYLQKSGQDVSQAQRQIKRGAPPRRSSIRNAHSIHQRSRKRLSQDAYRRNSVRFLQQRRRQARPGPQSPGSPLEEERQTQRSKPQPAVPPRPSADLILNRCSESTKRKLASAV
# A number is an active result; . = inactive; / = no result given; + = active, no number; ! = not confirmed by another sample; [ ] = remark or other dose.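 How the source made its calls, unless noted: active means inhibition above about 30% (limit read from the data); inactive means the rest.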
SMILES,Mcl-1 Bim block,eIF4E-4G inh,Mcl1 Noxa PPI,Mcl1 Bid PPI,14-3-3 Bad PPI,p47phox inh
CC1Cc2ccccc2N1C(=O)CNCCCN(C)C (stereo not given),.,.,.,.,76,.
CCc1nnc(NC(=O)Cc2ccc(OC)cc2)s1,.,.,.,.,.,.
COc1ccc(SN=C2C(C)=CC(=O)C=C2C)cc1,.,.,.,.,.,38
COc1ccc(C)cc1N(CC(=O)N/N=C/c1ccccc1C(=O)O)S(=O)(=O)c1ccccc1,.,.,.,.,.,.
CN(C)c1ccc(-c2ccc([C@H]3[C@@H]4C=CCC[C@@]4(C)C(=O)N3Cc3ccccc3)c(F)c2)cc1,/,.,.,.,.,.
COc1ccc(CCNC(=O)c2cc(-c3cc(Cl)ccc3O)n[nH]2)cc1OC,/,.,.,.,.,.
O=c1[nH]cnc2sc3c(c12)CCC3,/,.,.,.,.,.
Cn1c(=O)c(C(=O)COC(=O)c2cc(-c3ccco3)nc3ccccc23)c(N)n(Cc2ccccc2)c1=O,.,.,96,.,.,.
Cc1ccc(C(=O)Nc2ccc(N3CCCC3)cc2)cc1,.,.,78,.,.,.
CCOc1ccc(OCC)c(NC(=O)CN2CCN(c3cc(C)ccc3C)CC2)c1,.,.,.,51.3,.,.
CC(C)(C(=O)Nc1nccs1)c1ccccc1,.,.,.,.,.,.
COc1ccc(/C=N/Nc2nn3cnnc3c3ccccc23)cc1,/,.,57,.,.,.
C=CCn1c(C)csc1=Nc1ccccc1C,.,.,.,.,.,.
O=C(CNC(=O)C1CCCCC1)Nc1cc(Cl)ccc1Cl,.,.,.,.,.,.
Cc1ccc(/C=C2\SC(N3CCCC3)=NC2=O)cc1,.,.,.,.,.,.
COc1ccc(C2/C=C\CN(C(=O)c3ccccc3)[C@H](Cc3ccccc3)C(=O)N2Cc2ccc(F)cc2)cc1 (stereo not given in full),/,60,.,.,.,.
COc1cc(C2C3=C(Nc4nc(N)[nH]c(=O)c42)c2ccccc2C3=O)ccc1O (stereo not given),/,.,90,.,.,.
COc1ccc(/C=N/NC(=O)c2nn(-c3ccc(C)c(C)c3)c(=O)c3ccccc23)cc1,.,.,.,.,.,+
O=C(CNC(=O)c1ccco1)N=Nc1c(O)n(CCc2ccccc2)c2ccccc12,/,.,.,.,.,.
COc1ccc(NCc2ccc([N+](=O)[O-])s2)c(OC)c1,.,.,53.0,.,.,.
O=C(Cn1c(-c2ccccn2)nc2ccccc21)N/N=C/c1cccnc1,/,.,.,.,.,.
COc1ccc(-n2c(SCC(=O)N3CCc4ccccc43)nnc2-c2c[nH]c3ccccc23)cc1,.,.,.,.,78,52
CCN(CC)c1ccc(NC(=O)/C=C\c2ccccc2Cl)cc1,.,.,91,.,.,.
NC(=O)c1cc(NC(=O)CCCc2nc3ccccc3s2)cc(C(N)=O)c1,/,.,.,.,.,.
O=C(CSc1nc(C2CCCCC2)n(-c2ccccc2)n1)NCC(F)(F)F,.,.,.,.,.,41.5
SMILES,Mcl-1 Bim block,eIF4E-4G inh,Mcl1 Noxa PPI,Mcl1 Bid PPI,14-3-3 Bad PPI,p47phox inh
O=S(=O)(NCc1c(Cl)cccc1Oc1ccccc1)c1ccc(F)cc1,/,.,.,.,.,.
Cc1cc(C(=O)NCC(=O)OCC(=O)NCCc2ccccc2)ccc1[N+](=O)[O-],.,.,.,.,.,.
Cc1cc(C(C#N)c2ccccc2F)n2ncnc2n1 (stereo not given),.,.,.,.,.,.
O=C(Oc1ccc(=O)n(-c2ccccc2)n1)c1cccc(Cl)c1,.,33.1,.,.,.,.
Cc1cccc(NC(c2ccc(C)s2)c2ccc3ccc(C)nc3c2O)n1 (stereo not given),.,.,67,.,.,.
N#Cc1c(-c2ccc(F)cc2)cc(-c2cccnc2)nc1N,.,.,.,.,.,.
CC(C)(C)CN1CCNC(=O)C1CC(=O)NCCN1CCCc2ccccc21 (stereo not given),.,.,.,.,.,.
COc1ccc(C(=O)NCC(=O)OCC(=O)N2CCc3ccccc32)cc1,.,.,.,.,.,.
Cn1nc(-c2ccc(Cl)cc2)c2cc(C(=O)NCCCN3CCOCC3)sc21,.,.,.,.,.,.
O=C(Cn1cc2c(n1)CCCC2)NCc1cccs1,.,.,.,.,.,.
CN=c1scc(C)n1/N=C/c1ccc(O)c(O)c1O,.,.,91.3,.,.,.
Cn1nnnc1SCC(=O)N1CCN(S(=O)(=O)c2ccc(Cl)cc2)CC1,.,.,.,.,.,.
CCOC(=O)CCNC(C)C1COc2ccccc2O1 (stereo not given),.,.,.,56,76,.
CCn1nc(C)c(CNC(=O)CCc2nnc(Cc3c[nH]c4ccccc34)o2)c1C,.,.,.,.,.,.
CC(=O)Nc1ccc2nc(NC(=O)c3cccs3)sc2c1,/,.,.,.,.,.
C#CCOCCOCCOCCNc1nc(N2CCN(C(=O)[C@H](CCCCN)n3cc(C(N)CC(C)C)nn3)CC2)nc(N2CCN(C(=O)[C@H](CCC(=O)O)n3cc(C(N)[C@H](C)CC)nn3)CC2)n1 (stereo not given in full),.,.,.,82,.,/
O=C(NNS(=O)(=O)c1ccccc1[N+](=O)[O-])c1ccc(O)cc1,.,.,.,.,.,42
O=c1cc(CSc2nnc(-c3cccs3)n2Cc2ccccc2)nc2sc3ccccc3n12,.,.,59,.,.,.
N/C(Cn1cncn1)=N\NC(=O)C(=O)Nc1cccc(C(F)(F)F)c1,.,.,.,.,.,.
c1ccc2c(c1)SCc1nnc(-c3ccncc3)n1-2,/,.,.,.,.,.
O=C(CNCc1cccnc1)Nc1cc(C(F)(F)F)ccc1N1CCOCC1,/,.,.,.,.,.
COc1cc(/C=N/NC(=O)c2ccc(CN3C(=O)c4cccc5cccc3c45)cc2)cc(OC)c1O,/,.,75.5,.,.,.
O=C1C(Cl)=C(Nc2ccccc2O)C(=O)N1c1ccccc1,.,.,70.2,.,.,.
CCOc1c(C)cc(-c2ncccc2O)cc1C,.,.,.,.,74.9!,.
COC(CNC(=O)c1ccc2c3c(onc13)-c1ccccc1C2=O)OC,/,.,70,.,.,.
SMILES,Mcl-1 Bim block,eIF4E-4G inh,Mcl1 Noxa PPI,Mcl1 Bid PPI,14-3-3 Bad PPI,p47phox inh
COc1cccc(C(=O)COC(=O)c2ccc(NC(C)=O)cc2)c1,.,.,.,.,.,.
CSc1ccc(/C=N/NC(=O)c2ccccc2Cl)cc1,.,.,.,.,.,.
Cc1ccc(C)c(-c2csc(NC(=O)c3cnccn3)n2)c1,.,.,.,.,.,.
Cc1ccc(C(=O)Nc2nc(-c3ccc([N+](=O)[O-])cc3)cs2)o1,.,.,65,56,.,.
O=C(Nc1ccc(N2CCCC2)cc1)c1cccc(F)c1,.,.,67,.,.,.
CC(=O)Nc1ccc(C(=O)Nc2nc(-c3ccccn3)cs2)cc1,.,.,70,.,.,.
